{"source": "PubChem BioAssay (NCATS)", "note": "Results filed as inconclusive are left out. Unmarked numbers belong to inactive results. Calls of active or inactive are those of the source. The call rests on the fitted dose curve; in most records, active means well fitted inhibition curve with a large enough effect; inconclusive means small, poorly fitted or top-dose-only effect; inactive means flat fitted curve, though single readings scatter. Potency means the concentration at half of the fitted maximal effect."}
{"tested_on": "DIV30", "test": "qHTS profiling for inhibitors of Plasmodium falciparum proliferation (AID 504749); further: nearly all actives have a fitted effect of over 60% in size;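 on activity, negative = inhibition: 0% = DMSO vehicle and full inhibition = artemisinin control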", "details": "P. falciparum in erythrocytes, SYBR Green DNA, 72 h; series mostly up to 28.7 µM; activity, negative = inhibition: at the top concentration", "summary_of_the_method": "(§1)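 Three-day growth assay of blood-stage parasites in erythrocytes (0.3% parasitemia, 2.5% hematocrit) at 37 C, 5% CO2, quantified by SYBR Green DNA staining after overnight detergent lysis.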"}
{"smiles": "COc1cc(O)c(C(=O)c2ccccc2)cc1S(=O)(=O)O", "activity, negative = inhibition": "-16.4%"}
{"smiles": "C[N+]1(C)CCC(=C(c2ccccc2)c2ccccc2)CC1", "activity, negative = inhibition": "-22.2% [at 12.8 µM]"}
{"smiles": "CCN(CC)CCOC(=O)C1(c2ccccc2)CCCC1", "activity, negative = inhibition": "-30.8%"}
{"smiles": "CCC(CC)(CC(=O)Nc1cccc(/C=C/c2nc(C3CCC3)cs2)c1)C(=O)O", "activity, negative = inhibition": "-15.2%"}
{"smiles": "CN1CCN(C2=Nc3cc(F)ccc3Cc3ccccc32)CC1", "activity, negative = inhibition": "-17.8%"}
{"smiles": "C#C[C@]1(OC(C)=O)CC[C@H]2[C@@H]3CCC4=C/C(=N/O)CC[C@@H]4[C@H]3CC[C@@]21CC", "activity, negative = inhibition": "-10%"}
{"smiles": "COc1cc([C@H]2Oc3cc([C@H]4Oc5cc(O)cc(O)c5C(=O)[C@@H]4O)ccc3O[C@@H]2CO)ccc1O", "Potency": "19 µM (active)"}
{"smiles": "O=[N+]([O-])c1cccc(S(=O)(=O)NCCNS(=O)(=O)c2cccc([N+](=O)[O-])c2)c1", "activity, negative = inhibition": "-8.01%"}
{"smiles": "CC(C)[N+](C)(C)CC(O)COc1cccc2ccccc12", "note": "(stereo not given)", "activity, negative = inhibition": "-11.5%"}
{"smiles": "CC(=O)O[C@H]1C[C@@H]2CC[C@@H]3[C@H](CC[C@@]4(C)[C@H]3C[C@H]([N+]3(C)CCCCC3)[C@@H]4OC(C)=O)[C@@]2(C)C[C@@H]1N1CCCCC1", "activity, negative = inhibition": "-2.43%"}
{"smiles": "CCNC(=O)NCc1cccc(Cl)c1", "activity, negative = inhibition": "-8.13%"}
{"smiles": "CCOc1ccccc1OCCN[C@H](C)Cc1ccc(OC)c(S(N)(=O)=O)c1", "activity, negative = inhibition": "-3.31%"}
{"smiles": "CCOC(=O)Nc1ccc2c(c1)N(C(=O)CCN1CCOCC1)c1ccccc1S2", "activity, negative = inhibition": "3.15% [at 12.8 µM]"}
{"smiles": "CC[N+](C)(CC)CCOC(=O)C(O)(c1ccccc1)C1CCCCC1", "note": "(stereo not given)", "activity, negative = inhibition": "-22.6%"}
{"smiles": "CCC(C(=O)OCCOCCN(CC)CC)c1ccccc1", "note": "(stereo not given)", "activity, negative = inhibition": "-13.3%"}
{"smiles": "NC(=O)C1(N2CCCCC2)CCN(CCCC(=O)c2ccc(F)cc2)CC1", "activity, negative = inhibition": "-2.33%"}
{"smiles": "Cc1ccc2c(Br)cc(Br)c(O)c2n1", "Potency": "16.9 µM (active)"}
{"smiles": "CCCCCCCCCCCCOCCOCCOCCOCCOCCOCCOCCOCCOCCO", "activity, negative = inhibition": "-4.68%"}
{"smiles": "COC(=O)C(c1ccccc1Cl)N1CCc2sccc2C1", "note": "(stereo not given)", "activity, negative = inhibition": "-19.6%"}
{"smiles": "Cc1cc2c(OCC(CNC(C)(C)C)OC(=O)c3ccccc3)cccc2[nH]1", "note": "(stereo not given)", "activity, negative = inhibition": "-8.46%"}
{"smiles": "CC(=O)NCCCCCC(=O)O", "activity, negative = inhibition": "-15%"}
{"smiles": "CCc1ccc(C(=O)C(C)CN2CCCCC2)cc1", "note": "(stereo not given)", "activity, negative = inhibition": "2.18%"}
{"smiles": "COc1ccc2c(c1)c1c3n2CCN(C)C3=NCC1", "activity, negative = inhibition": "-4.25%"}
{"tested_on": "Dd2", "test": "qHTS profiling for inhibitors of Plasmodium falciparum proliferation (AID 504749); further: nearly all actives have a fitted effect of over 60% in size;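 on activity, negative = inhibition: 0% = DMSO vehicle and full inhibition = artemisinin control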", "details": "P. falciparum in erythrocytes, SYBR Green DNA, 72 h; series mostly up to 28.7 µM; activity, negative = inhibition: at the top concentration", "summary_of_the_method": "as §1"}
{"smiles": "COc1cc(O)c(C(=O)c2ccccc2)cc1S(=O)(=O)O", "activity, negative = inhibition": "-17.2%"}
{"smiles": "C[N+]1(C)CCC(=C(c2ccccc2)c2ccccc2)CC1", "activity, negative = inhibition": "-8.86% [at 12.8 µM]"}
{"smiles": "CCN(CC)CCOC(=O)C1(c2ccccc2)CCCC1", "Potency": "8.91 µM (active)"}
{"smiles": "CCC(CC)(CC(=O)Nc1cccc(/C=C/c2nc(C3CCC3)cs2)c1)C(=O)O", "activity, negative = inhibition": "-19.6%"}
{"smiles": "CN1CCN(C2=Nc3cc(F)ccc3Cc3ccccc32)CC1", "Potency": "14.1 µM (active)"}
{"smiles": "COc1ccc(C(=O)c2ccccc2O)c(O)c1", "activity, negative = inhibition": "-7.04% [at 12.8 µM]"}
{"smiles": "NCc1ccccc1Sc1ccccc1CO", "Potency": "10 µM (active)"}
{"smiles": "C#C[C@]1(OC(C)=O)CC[C@H]2[C@@H]3CCC4=C/C(=N/O)CC[C@@H]4[C@H]3CC[C@@]21CC", "activity, negative = inhibition": "-20%"}
{"smiles": "CN(C)CCN1C(=O)c2ccccc2N(C)c2ccccc21", "Potency": "11.2 µM (active)"}
{"smiles": "COc1cc([C@H]2Oc3cc([C@H]4Oc5cc(O)cc(O)c5C(=O)[C@@H]4O)ccc3O[C@@H]2CO)ccc1O", "activity, negative = inhibition": "-10%"}
{"smiles": "O=[N+]([O-])c1cccc(S(=O)(=O)NCCNS(=O)(=O)c2cccc([N+](=O)[O-])c2)c1", "activity, negative = inhibition": "-20.8%"}
{"smiles": "Cc1ncc(CO)c(C=O)c1O", "activity, negative = inhibition": "11.3%"}
{"smiles": "O=C(O)CCc1nc2ccccc2[nH]1", "Potency": "0.0007 µM (active)"}
{"smiles": "CCNC(=O)NCc1cccc(Cl)c1", "activity, negative = inhibition": "-7.72%"}
{"smiles": "CCOc1ccccc1OCCN[C@H](C)Cc1ccc(OC)c(S(N)(=O)=O)c1", "activity, negative = inhibition": "-7.9%"}
{"smiles": "Oc1ccc(Cl)cc1Cc1cc(Cl)ccc1O", "activity, negative = inhibition": "-26.7%"}
{"smiles": "CCOC(=O)Nc1ccc2c(c1)N(C(=O)CCN1CCOCC1)c1ccccc1S2", "activity, negative = inhibition": "-3.97% [at 12.8 µM]"}
{"smiles": "CC(C)=CCOc1ccc(/C=C/C(=O)c2ccc(OCC=C(C)C)cc2OCC(=O)O)cc1", "activity, negative = inhibition": "-10.2%"}
{"smiles": "O=C(CN1CCN(Cc2ccc3c(c2)OCO3)CC1)N1c2ccccc2Sc2ccccc21", "Potency": "11.2 µM (active)"}
{"smiles": "Cc1ccc2c(Br)cc(Br)c(O)c2n1", "Potency": "11.2 µM (active)"}
{"smiles": "CCCCCCCCCCCCOCCOCCOCCOCCOCCOCCOCCOCCOCCO", "Potency": "12.6 µM (active)"}
{"smiles": "CN1CCC(OC(c2ccccc2)c2ccccc2)CC1", "Potency": "3.98 µM (active)"}
{"smiles": "COC(=O)C(c1ccccc1Cl)N1CCc2sccc2C1", "note": "(stereo not given)", "activity, negative = inhibition": "-26.4%"}
{"smiles": "Cc1cc2c(OCC(CNC(C)(C)C)OC(=O)c3ccccc3)cccc2[nH]1", "note": "(stereo not given)", "Potency": "3.98 µM (active)"}
{"smiles": "Cc1cccc(C)c1NC(=O)CN1CCCCCC1", "activity, negative = inhibition": "-21.8%"}
{"smiles": "CC(=O)NCCCCCC(=O)O", "activity, negative = inhibition": "-11%"}
{"smiles": "CCc1ccc(C(=O)C(C)CN2CCCCC2)cc1", "note": "(stereo not given)", "activity, negative = inhibition": "-17%"}
{"smiles": "CN(C)CCOC(c1ccc(Cl)cc1)c1ccccn1", "note": "(stereo not given)", "Potency": "4.47 µM (active)"}
{"smiles": "COc1ccc2c(c1)c1c3n2CCN(C)C3=NCC1", "activity, negative = inhibition": "-4.91%"}
{"tested_on": "ECU", "test": "qHTS profiling for inhibitors of Plasmodium falciparum proliferation (AID 504749); further: nearly all actives have a fitted effect of over 60% in size;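 on activity, negative = inhibition: 0% = DMSO vehicle and full inhibition = artemisinin control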", "details": "P. falciparum in erythrocytes, SYBR Green DNA, 72 h; series mostly up to 28.7 µM; activity, negative = inhibition: at the top concentration", "summary_of_the_method": "as §1"}
{"smiles": "C[N+]1(C)CCC(=C(c2ccccc2)c2ccccc2)CC1", "activity, negative = inhibition": "-8.9% [at 12.8 µM]"}
{"smiles": "CCN(CC)CCOC(=O)C1(c2ccccc2)CCCC1", "activity, negative = inhibition": "-62.2%"}
{"smiles": "CCC(CC)(CC(=O)Nc1cccc(/C=C/c2nc(C3CCC3)cs2)c1)C(=O)O", "activity, negative = inhibition": "3.07%"}
{"smiles": "CN1CCN(C2=Nc3cc(F)ccc3Cc3ccccc32)CC1", "activity, negative = inhibition": "-23%"}
{"smiles": "COc1ccc(C(=O)c2ccccc2O)c(O)c1", "activity, negative = inhibition": "-28.4% [at 12.8 µM]"}
{"smiles": "NCc1ccccc1Sc1ccccc1CO", "activity, negative = inhibition": "-21.8%"}
{"smiles": "C#C[C@]1(OC(C)=O)CC[C@H]2[C@@H]3CCC4=C/C(=N/O)CC[C@@H]4[C@H]3CC[C@@]21CC", "activity, negative = inhibition": "2.1%"}
{"smiles": "CN(C)CCN1C(=O)c2ccccc2N(C)c2ccccc21", "activity, negative = inhibition": "-24.5%"}
{"smiles": "COc1cc([C@H]2Oc3cc([C@H]4Oc5cc(O)cc(O)c5C(=O)[C@@H]4O)ccc3O[C@@H]2CO)ccc1O", "activity, negative = inhibition": "-5.56%"}
{"smiles": "Cc1ncc(CO)c(C=O)c1O", "activity, negative = inhibition": "1.53%"}
{"smiles": "CC(=O)O[C@H]1C[C@@H]2CC[C@@H]3[C@H](CC[C@@]4(C)[C@H]3C[C@H]([N+]3(C)CCCCC3)[C@@H]4OC(C)=O)[C@@]2(C)C[C@@H]1N1CCCCC1", "activity, negative = inhibition": "-13.5%"}
{"smiles": "CCNC(=O)NCc1cccc(Cl)c1", "activity, negative = inhibition": "-0.412%"}
{"smiles": "CCOc1ccccc1OCCN[C@H](C)Cc1ccc(OC)c(S(N)(=O)=O)c1", "activity, negative = inhibition": "4.63%"}
{"smiles": "CCOC(=O)Nc1ccc2c(c1)N(C(=O)CCN1CCOCC1)c1ccccc1S2", "activity, negative = inhibition": "6.33% [at 12.8 µM]"}
{"smiles": "CC[N+](C)(CC)CCOC(=O)C(O)(c1ccccc1)C1CCCCC1", "note": "(stereo not given)", "activity, negative = inhibition": "-11.7%"}
{"smiles": "CC(C)=CCOc1ccc(/C=C/C(=O)c2ccc(OCC=C(C)C)cc2OCC(=O)O)cc1", "activity, negative = inhibition": "-12.9%"}
{"smiles": "CCC(C(=O)OCCOCCN(CC)CC)c1ccccc1", "note": "(stereo not given)", "activity, negative = inhibition": "-27.2%"}
{"smiles": "O=C(NC1CCN(CCc2c[nH]c3ccccc23)CC1)c1ccccc1", "activity, negative = inhibition": "-25.8%"}
{"smiles": "NC(=O)C1(N2CCCCC2)CCN(CCCC(=O)c2ccc(F)cc2)CC1", "activity, negative = inhibition": "-2.45%"}
{"smiles": "CN1CCN(C2=Nc3ccccc3Sc3ccc(Cl)cc32)CC1", "activity, negative = inhibition": "-21.7%"}
{"smiles": "CN1CCC(OC(c2ccccc2)c2ccccc2)CC1", "activity, negative = inhibition": "-13.6% [at 12.8 µM]"}
{"smiles": "Cc1cc2c(OCC(CNC(C)(C)C)OC(=O)c3ccccc3)cccc2[nH]1", "note": "(stereo not given)", "activity, negative = inhibition": "-25.7%"}
{"smiles": "Cc1cccc(C)c1NC(=O)CN1CCCCCC1", "activity, negative = inhibition": "1.61%"}
{"smiles": "CC(=O)NCCCCCC(=O)O", "activity, negative = inhibition": "11.7%"}
{"smiles": "CCc1ccc(C(=O)C(C)CN2CCCCC2)cc1", "note": "(stereo not given)", "activity, negative = inhibition": "-1.6%"}
{"smiles": "CN(C)CCOC(c1ccc(Cl)cc1)c1ccccn1", "note": "(stereo not given)", "activity, negative = inhibition": "-13.5%"}
{"smiles": "COc1ccc2c(c1)c1c3n2CCN(C)C3=NCC1", "activity, negative = inhibition": "-5.09%"}
{"smiles": "CO[C@]12C[C@@H](COC(=O)c3cncc(Br)c3)CN(C)[C@@H]1Cc1cn(C)c3cccc2c13", "activity, negative = inhibition": "-11.6%"}
